# Compound activity deposited in PubChem by University of Kansas High Throughput Screening Laboratory.
# mHTT-CaM PPI inh = mHTT-calmodulin interaction abrogation. AID 1671202. AlphaScreen His-mHTT/GST-CaM binding, luminescence. inhibition, % at 15 µM. P42858. hit rate 3.6% among 190,000;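 note: 0% = both proteins with DMSO and 100% = one protein alone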
# Pf apPOL inh = Pf-apPOL DNA polymerase inhibition; AID 1794808; inhibition, % at 10 µM; Recombinant Pf-apPOL, molecular beacon fluorescence, 1.5 h; hit rate 0.25% among 210,000
# The depositor's hits bear a star; x = no result given; ! = a repeat was not active. Shown are actives, neighbours in structure and some others; about 3.5% of the full set was active somewhere. Cut-off read from the data, not from the text of the source: active = inhibition above about 50%; inactive = the rest.
SMILES,mHTT-CaM PPI inh,Pf apPOL inh
CCc1ccc(N2C(=O)NC3CC2(C)Oc2c(OC)cccc23)cc1 (stereo unspecified),-3.0,-5.2
Cc1ccnc(Nc2nc(-c3ccc(O)c(O)c3)cs2)c1,92.0*,0.5
O=C1c2[nH]nc(-c3ccccc3)c2C(c2ccc([N+](=O)[O-])cc2)N1c1ccccc1 (stereo unspecified),40.0,-0.9
COc1cc(C(Nc2cc(C)ccn2)c2ccc3ccc(C)nc3c2O)cc(OC)c1OC (stereo unspecified),89.0*,1.5
CCN(CC)S(=O)(=O)c1ccc(NC(=O)c2ccc([N+](=O)[O-])cc2)cc1,7.0,0.7
O=C(Cc1nc(-c2ccccn2)n[nH]1)Nc1cccc(Cl)c1,99.4*,-11.5
CCN(CC)C(=O)CNC(=O)c1nn(-c2ccc(OC)c(Cl)c2)c(=O)c2ccccc12,56.0*,-3.4
O=[N+]([O-])c1cc([N+](=O)[O-])c2cc(-c3ccco3)[nH]c2c1,52.8*,x
O=C(Nc1ccc(F)c(Cl)c1)NC1CCCCC1,-9.2,-3.8
Clc1nc(NCc2ccco2)nc(NC2CCCCC2)n1,-3.7,x
O=C(Cc1ccccc1)Nc1ncc(S(=O)(=O)c2ccc([N+](=O)[O-])cc2)s1,0.6,-3.5
Cc1cc(C(=O)N2CCC(COCc3ccccc3)CC2)no1,-14.2,-8.6
Cc1ccccc1C(=O)N1CCCN(C2CCN(Cc3ccc(F)cc3)C2=O)CC1 (stereo unspecified),56.7*,0.2
O=C1C(=Cc2c[nH]c3ccccc23)C(=O)c2ccccc21,57.0*!,-0.1
Cn1cnc2cc(NCc3nc4ccccc4n3Cc3ccccc3)ccc21,87.9*!,-2.0
CN(CC(=O)N1N=C(c2ccc(F)cc2)CC1c1ccc(F)cc1)C(=O)C1CCC1 (stereo unspecified),42.9,-4.7
Cc1ccc(C2=N/C(=C/c3ccc4c(c3)OCO4)C(=O)O2)cc1C,-4.0,0.8
CC(C)n1nc(CNC(=O)c2ccc3c(c2)OCO3)c2ccccc21,-4.9,-0.6
COc1ccc(C=C2Oc3c(ccc(O)c3CN3CCCC3)C2=O)c(OC)c1,11.7,-14.0
COc1ccccc1C1CC(c2ccc(C)cc2)=NN1C(=O)CN1CCOCC1 (stereo unspecified),49.7,-4.6
CCN(CC)C(=O)Sc1cccc2cccnc12,1.0,0.2
c1ccc(CN2CCN(C3CC4CCC3C4)CC2)cc1 (stereo unspecified),-2.2,-1.3
Cn1ccc2c(-c3ccc(F)cc3F)cc3c(c21)C1CCC3C1 (stereo unspecified),58.8*,-35.1
Cc1ccccc1OCC(=O)N1CCCC1c1nc(-c2cccc(Cl)c2)no1 (stereo unspecified),45.2,-4.8
Cc1ccc(C)c(CN2C(=O)NC3(CCN(C(=O)Cc4ccccc4Cl)CC3)C2=O)c1,7.3,0.0
SMILES,mHTT-CaM PPI inh,Pf apPOL inh
CC1=NN(c2ccc(C(=O)O)cc2)C(=O)/C1=C/c1ccc(N(C)C)cc1,4.0,-3.8
Cc1ccc(C(C(=O)Nc2ccc3c(c2)OCO3)N(C)C(=O)Cc2c[nH]c3ccccc23)cc1 (stereo unspecified),93.0*,-4.2
COc1ccc(Br)cc1/C=C1/SC(=Nc2ccccc2)NC1=O,19.0,-2.9
COc1ccc(-n2c(=O)c3c4c(sc3n3cnnc23)CCCC4)cc1,6.8,1.0
CC(C)C(=O)NC(c1ccc2c(c1)OCO2)c1cc(Cl)c2cccnc2c1O (stereo unspecified),62.0*,-7.6
COc1ccccc1CNC(=O)C1CCCN(c2nnc3cccc(C)n23)C1 (stereo unspecified),16.2,0.1
Cc1cccc(-n2nc3c(c2NC(=O)c2ccc(Br)o2)CSC3)c1,64.0*,-9.5
O=C1CC(Sc2ncn[nH]2)C(=O)N1c1ccc(I)cc1 (stereo unspecified),-1.0,4.3
Cc1ccc([N+](=O)[O-])c2c3c([nH]c12)C(=O)CCC3,11.7,83.0*
C=C1CCN([C@@H](CC(C)C)C(=O)NCCCc2ccccc2)S(=O)(=O)c2ccccc21,64.6*,-1.0
N#CC1=C(N)N(c2ccc(Br)cc2F)C2=C(C(=O)CCC2)C1c1ccsc1 (stereo unspecified),12.0,2.2
O=C(OCc1cc(-c2ccc3c(c2)OCCO3)on1)c1nc2ccccc2s1,-4.2,-6.7
Cc1cc(=O)n(CC(=O)Nc2ccc3c(c2)Cc2ccccc2-3)cn1,-12.6,-1.0
C=CCOc1nc2c(c(=O)n(C)c(=O)n2C)n1C,100.2*!,-2.3
COCCOCC(=O)N1c2ccccc2C(C)(c2ccc(Cl)cc2)CC1(C)C (stereo unspecified),34.0,-6.4
Cc1nc2c(C(=O)NCCc3ccccc3)c[nH]n2c(=O)c1Cl,16.0,-8.8
O=[N+]([O-])c1ccc(C2Nc3c(O)cc(Cl)c([N+](=O)[O-])c3C3C=CCC32)cc1 (stereo unspecified),92.0*,-4.7
O=C(NCc1ccccc1)c1c(F)cccc1Cl,-0.4,3.5
Cc1ccc(S(=O)(=O)N2CCC(=O)N(CCOCc3cccc(C(F)(F)F)c3)CC2)cc1,7.4,-1.4
COc1ccc(S(=O)(=O)N2CCCC(C)(C(=O)NCc3ccccc3C)C2)cc1 (stereo unspecified),-0.3,-0.9
O=C1CCCC2=C1C(c1cc(Br)ccc1O)C1C(=O)c3ccccc3C1=N2 (stereo unspecified),40.0,-1.4
C[C@@H]1CCC(=O)N(CC[C@H](Sc2ccccc2)c2ccccc2)CC1,46.3,-3.4
CC(C)C(=O)N1CCC(c2ccn3ncc(C(=O)N4CCCC4)c3c2)CC1,-2.9,-2.8
Cc1ccccc1N1CCN(C(=O)c2cn3c(n2)CCCC3)CC1,30.1,-2.7
Cc1ccccc1-c1ccc2oc(C3CCCN3S(C)(=O)=O)nc2c1 (stereo unspecified),89.6*,-3.5
SMILES,mHTT-CaM PPI inh,Pf apPOL inh
CCC1Oc2ccc(C)cc2N(CC(=O)NC2CCCC(C)C2C)C1=O (stereo unspecified),-8.0,-13.8
Cc1ccc(N2CCN(C(=O)c3ccc(N4CCNC(c5ccccc5)C4)nc3)CC2)cc1 (stereo unspecified),73.4*,1.7
O=C1CC(c2cccs2)CC2=C1C(c1coc3ccccc3c1=O)Nc1ccccc1N2 (stereo unspecified),54.0*,-3.8
O=C(COc1ccccc1)NC(c1ccc([N+](=O)[O-])cc1)c1cc(Cl)c2cccnc2c1O (stereo unspecified),32.0,-8.5
COc1ccccc1-c1nc(C2CCN(C(=O)c3cccc(Cl)c3)CC2)no1,63.2*,12.8
CCC(=O)NC(C)c1nc2ccccc2n1Cc1ccccc1F (stereo unspecified),-2.0,-1.7
CC(=O)c1cccc(NC(=O)Cn2nc3c(cc2=O)CN(C(C)=O)CC3)c1,-11.3,-1.8
O=C(c1c(F)cccc1F)N1CCN(c2ccc(Cl)c(Cl)c2)CC1,18.6,3.0
O=C(Nc1ccc(Br)cc1)C1CCN(c2cc(N3CCCC3)ncn2)CC1,20.7,-7.4
C=CC(=O)Nc1ccc(-c2nc3ccc(NC(=O)C=C)cc3[nH]2)cc1,1.0,5.6
COc1ccc(NC(=O)c2c(NCc3ccccn3)sc3c2CCCC3)c(OC)c1,53.0*,-18.0
CC(=O)Nc1ccc(N=Cc2cc3c(cc2[N+](=O)[O-])OCO3)cc1,44.0,-0.4
COc1ccccc1NCc1ccc([N+](=O)[O-])s1,31.4,10.6
N#Cc1c(N)nc(SCC(=O)c2ccc(O)c(O)c2)c(C#N)c1-c1ccc(O)cc1,31.0,27.3
CCC(C)NC(=O)c1cnn2c(C)c(Cc3ccccc3C)c(C)nc12 (stereo unspecified),87.0*,-3.6
O=C(c1ccco1)N1CCC(Nc2cccnc2)C1 (stereo unspecified),-1.5,-3.6
O=C(Cn1nc(C(=O)N2CCOCC2)cc1-c1cccs1)NCCCn1ccnc1,-6.1,2.8
Cc1nc(C)c(-c2ccc(SCC(=O)c3ccc([N+](=O)[O-])cc3)nn2)s1,20.9,2.2
Cc1cccc(C)c1N1CCC(C(=O)NCc2ccc3c(c2)OCO3)C1=O (stereo unspecified),-3.8,-4.0
CCOc1ccc(N2CC(c3nnc(NC(=O)c4cccc(Cl)c4)o3)CC2=O)cc1 (stereo unspecified),77.3*,-1.9
O=C(NCCc1nc2ccccc2c(=O)[nH]1)c1ccc(F)cc1,-0.7,-3.6
O=C(Nc1ccc(Cl)c(Cl)c1)c1cc(S(=O)(=O)NCc2ccco2)ccc1F,100.0*,-4.0
CC1CCCN(CC(O)COCC2CC3CCC2C3)C1 (stereo unspecified),-1.4,-3.8
Cc1cc(C2(c3ccc(O)c(C)c3)C(=O)N(Cc3ccccc3)c3ccccc32)ccc1O,94.7*,-7.8
